Source: PubChem
HTRA1 inh: HTRA1 (human) protease inhibition; Q92743; recombinant HTRA1, FP-rhodamine activity-based probe, fluorescence polarization; inhibition, % at 5.96 µM; 0.5% of 340,000 active; AID 504803; in the data active = inhibition above about 36%;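 also: 0% = enzyme with DMSO and 100% = wells lacking enzyme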
PAFAH1B2 FP inh: inhibitors of human PAFAH1B2 | AID 492953 | 1.2% of 340,000 active | recombinant PAFAH1B2, FP-rhodamine activity probe, fluorescence polarization | inhibition, % at 3.39 µM | P68402;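 active = inhibition above the mean of all tested compounds plus 3 SD, cut at about 24% in these data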;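 also: 0% = enzyme with DMSO and 100% = wells lacking PAFAH1B2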
Target sequence (P68402 whole entry, looked up): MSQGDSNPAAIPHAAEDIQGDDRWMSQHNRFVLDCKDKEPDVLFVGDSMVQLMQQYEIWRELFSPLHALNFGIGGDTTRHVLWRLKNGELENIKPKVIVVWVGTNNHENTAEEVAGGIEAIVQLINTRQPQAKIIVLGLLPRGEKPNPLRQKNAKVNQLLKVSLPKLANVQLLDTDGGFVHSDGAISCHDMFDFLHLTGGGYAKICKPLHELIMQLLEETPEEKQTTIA
pPAFAH FP inh: pPAFAH (human) enzyme inhibition; Q13093; recombinant pPAFAH, FP-rhodamine probe fluorescence polarization; inhibition, % at 3.39 µM; 1.5% of 330,000 active; AID 463082;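 active = inhibition above the mean inhibition across the screen plus 3 SD, cut at about 25% in these data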;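 also: inhibitors block binding of the rhodamine activity-based probe so polarization drops; 0% = enzyme with DMSO and 100% = wells lacking pPAFAH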
Target sequence (Q13093 whole entry, looked up): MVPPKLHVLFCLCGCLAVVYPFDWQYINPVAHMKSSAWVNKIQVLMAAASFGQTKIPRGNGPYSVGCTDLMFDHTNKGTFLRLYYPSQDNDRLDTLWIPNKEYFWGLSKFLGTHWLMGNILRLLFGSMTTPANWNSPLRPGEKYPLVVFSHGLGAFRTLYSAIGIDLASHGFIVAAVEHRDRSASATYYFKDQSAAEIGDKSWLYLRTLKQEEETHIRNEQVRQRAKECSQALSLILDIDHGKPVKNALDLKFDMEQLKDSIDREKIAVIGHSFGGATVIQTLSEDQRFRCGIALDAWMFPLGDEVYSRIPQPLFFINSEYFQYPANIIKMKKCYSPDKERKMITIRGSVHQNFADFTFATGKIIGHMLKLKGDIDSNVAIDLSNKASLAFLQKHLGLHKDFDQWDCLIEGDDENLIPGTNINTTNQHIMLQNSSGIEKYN
PAFAH2 inh: PAFAH2 (human) inhibition; 0.99% of 340,000 active; recombinant PAFAH2, FP-rhodamine activity probe, fluorescence polarization; Q99487; AID 492956; inhibition, % at 3.39 µM;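 active = inhibition above the mean over all tested compounds plus 3 SD, cut at about 30% in these data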;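 also: inhibitors block probe labeling of enzyme so polarization drops; 0% = enzyme with DMSO and 100% = wells lacking PAFAH2 protein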
DAGLB inh: diacylglycerol lipase beta (human) inhibition | AID 504411 | inhibition, % at 5.17 µM | 0.059% of 340,000 active | Q8NCG7 | HEK293T DAGLB membrane lysate, EnzChek fluorogenic substrate; in the data active = inhibition above about 34%;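 also: 0% = enzyme with vehicle and 100% = wells lacking enzyme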
PAFAH1B3 FP inh: inhibitors of human PAFAH1B3 | Q15102 | recombinant PAFAH1B3, FP-rhodamine probe, fluorescence polarization | inhibition, % at 3.39 µM | 0.28% of 340,000 active | AID 492972;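 active = inhibition above the screen-wide average of all tested compounds plus 3 SD, cut at about 25% in these data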;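 also: 0% = enzyme with DMSO only and 100% = wells lacking PAFAH1B3 protein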
pPAFAH FP conf: pPAFAH (human) inhibition, confirmed | shares compounds with pPAFAH FP inh | recombinant pPAFAH, FP-Rh probe fluorescence polarization | inhibition, % at 3.39 µM | 72% of 2,300 active | AID 463230;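 active = mean inhibition of the triplicate above the hit cutoff set for the earlier primary screen, cut at about 25% in these data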;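 also: 0% = enzyme with DMSO and 100% = wells lacking pPAFAH enzyme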
DAGLB confirm: DAGLB (human) inhibition, confirmation screen. 73% of 190 active. AID 504445. inhibition, % at 5.17 µM. shares compounds with DAGLB inh. HEK293T DAGLB membrane lysate, EnzChek fluorogenic substrate;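 active = mean inhibition over triplicate wells above a set limit taken from the primary lipase screen, cut at about 34% in these data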;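 also: 0% = DAGLB with DMSO and 100% = wells lacking DAGLB enzyme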
HTRA1 conf: HTRA1 (human) inhibition, confirmation | shares compounds with HTRA1 inh | recombinant HTRA1, FP-rhodamine activity-based probe, fluorescence polarization | inhibition, % at 5.96 µM | 66% of 1,600 active | AID 540248;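 active = mean inhibition over three repeats above a set limit taken from the earlier primary screen, cut at about 37% in these data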;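 also: 0% = HTRA1 with DMSO and 100% = wells lacking HTRA1; inhibitors block probe binding so polarization drops and inhibition rises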
* hit, by the source's call; nt = no result given. A selection: hits, their analogues and other compounds. The true share with any hit is near 2.8%.

SMILES	HTRA1 inh	PAFAH1B2 FP inh	pPAFAH FP inh	PAFAH2 inh	DAGLB inh	PAFAH1B3 FP inh	pPAFAH FP conf	HTRA1 conf	others
O=C(COc1ccccc1C(=O)N/N=C\c1ccc(O)c(O)c1)N/N=C/c1ccc(O)c(O)c1	47*	12	62*	42*	4	0	80*	59*
COc1ccc(NS(=O)(=O)c2ccc3c(c2)[C@H]2C=CC[C@H]2[C@@H](c2ccc(C(=O)O)cc2)N3)cc1	57*	31*	74*	68*	9	46*	66*	53*
CC(CCC(C)C(C)(C)C)[C@@H]1CC[C@H]2C3C[C@H](OS(O)(=S)=S)[C@H]4C[C@H](OS(O)(=S)=S)[C@@H](OS(O)(=S)=S)C[C@]4(C)[C@H]3CC[C@]12C (stereo not given in full) (tested in a mixture with another compound)	-137	-7	36*	-33	35*	-18	23	nt	DAGLB confirm=34*
CCc1ccc(C(=O)/C=C/Nc2ccc(S(=O)(=O)Nc3cnc4ccccc4n3)cc2)cc1	-2	-3	-1	-7	-1	-3	nt	nt
O=c1cc2oc3cc(O)c(O)cc3c(-c3ccccc3[N+](=O)[O-])c-2cc1O	59*	17	88*	57*	43*	13	83*	68*	DAGLB confirm=29
Cc1cc(C)cc(NC(=O)C2C3C=CC4(O3)C2C(=O)N(CCCN(C)C)C4C(=O)NC2CCCC(C)C2C)c1 (stereo not given)	8	4	6	0	1	4	nt	nt
Cn1c(=O)c(Nc2ccc(O)cc2)c2c3c(cccc31)C(=O)c1ccccc1-2	78*	10	41*	15	44*	22	40*	86*
Oc1ccc(-c2csc(Nc3ccccn3)n2)cc1O	64*	5	40*	11	6	21	32*	80*
COc1ccc(/C=N/Nc2nc(-c3cccnc3)nc3ccccc23)cc1OC	-17	2	5	5	0	5	nt	nt
Oc1ccc(N=Nc2ccccc2-c2nn[nH]n2)c(O)c1	42*	16	83*	41*	20	40*	46*	67*
O=C(CNC(=O)c1ccc2c(c1)OCCO2)N/N=C/c1ccc([N+](=O)[O-])cc1	0	-3	1	6	-1	4	nt	nt
CN(C1CCCCC1)S(=O)(=O)c1cccc(C#N)c1	4	7	3	3	0	4	nt	nt
CN1CCN(S(=O)(=O)c2ccc(-c3ccc(Cl)cc3)cc2)CC1	-4	2	-1	-3	-1	-2	nt	nt
Cc1ccc(N=Cc2cc(Cc3ccccc3Cl)cc([N+](=O)[O-])c2O)c(O)c1	71*	9	48*	12	22	8	62*	65*
O=C(NNC(=O)c1cc2cc(Br)ccc2oc1=O)c1ccc(O)cc1O	58*	1	47*	10	26	16	47*	83*
O=C(O)c1ccc(N=Nc2c(O)ccc3ncccc23)cc1	39*	14	39*	6	13	33*	56*	29
CCOC(=O)CNC(=O)Cc1ccc(Cl)cc1	4	9	7	-1	-2	2	nt	nt
O=C(Nc1ccc(O)cc1)c1cc2n(n1)C(C(F)(F)F)CC(c1ccco1)N2 (stereo not given)	-6	-4	8	-7	-3	-4	nt	nt
CC(C)CCN1CC(O)=C(c2nc(-c3ccc(Cl)cc3)cs2)C1=N	-21	2	-2	9	-1	2	nt	nt
COc1cccc(/C=N/NC(=O)c2ccc(COc3ccc(Cl)cc3Cl)o2)c1	-37	5	-9	4	-5	2	nt	nt
CC(Oc1ccccc1)c1ccn[nH]1 (stereo not given)	3	3	-4	0	-2	0	nt	nt
O=[N+]([O-])c1ccccc1NC(=S)N/N=C/c1ccc(O)c(O)c1	80*	5	59*	49*	9	24	64*	73*
Cc1c(Cl)cccc1NS(=O)(=O)c1ccc2c(c1)C1C=CCC1C(c1ccc(C(=O)O)cc1)N2 (stereo not given)	38*	30*	92*	60*	21	37*	88*	31
CC(=O)C(C(C)=O)c1c(Cl)c(O)c(O)c2c(C(=O)c3ccccc3)coc12	65*	0	59*	10	16	-9	45*	82*
CCn1nc(Cc2cccc3ccccc23)c(C#N)c1N	-12	4	3	0	2	7	nt	nt
SMILES	HTRA1 inh	PAFAH1B2 FP inh	pPAFAH FP inh	PAFAH2 inh	DAGLB inh	PAFAH1B3 FP inh	pPAFAH FP conf	HTRA1 conf	others
CC(=O)Nc1ccc(Cc2ccncc2)cc1	0	-4	2	-10	-1	13	nt	nt
COc1ccccc1Nc1nc2ccccc2n2cnnc12	-9	1	4	7	-6	-2	nt	nt
CC(C)(C)c1ccc(OCc2ccc(C(=O)N/N=C/c3ccc(O)c(O)c3)cc2)cc1	45*	-8	43*	2	5	17	74*	81*
CCOc1ccc(NC(=O)CN(C)C(=O)c2c(-c3ccccc3Cl)noc2C)cc1OCC	0	4	4	3	-1	4	nt	nt
Cc1oc2c(O)c(O)ccc2c(=O)c1-c1cnn(-c2ccccc2)c1	61*	1	51*	33*	28	6	60*	92*
C[C@@H]1CN([C@H](C)CO)C(=O)CCCn2nncc2CO[C@H]1CN(C)C(=O)Cc1ccccc1	3	nt	nt	nt	-2	nt	nt	nt
COc1cc(/C=N/NC(=O)/C(=C\c2ccc([N+](=O)[O-])cc2)NC(=O)c2ccccc2)cc(OC)c1O	8	1	13	3	4	17	nt	nt
Cc1c(Br)c(=O)oc2c(Br)c(O)c(O)cc12	64*	51*	63*	83*	32	47*	81*	83*
CCOC(=O)C1CCN(C(=S)Nc2cccc(C)c2C)CC1	6	8	3	3	0	10	nt	nt
C/C(=C\C(=O)c1cccnc1)Nc1ccc(O)cc1	64*	0	38*	-3	-3	3	-4	3
CC1=CCC2C(=O)N(c3ccc(OC(=O)c4ccco4)cc3)C(=O)C2C1 (stereo not given)	-4	2	-1	-10	-6	7	nt	nt
COc1cccc2nc3cc(C)c(C)cc3nc12	48*	23	42*	25	-4	25	13	6
